According to the supplement of paper PMC4954754:
Values joined by “and” are separate entries in the source; they are usually repeats but may differ in a detail not shown here. Equal entries are not always repeated. ± gives the uncertainty stated by the source.

tested on: HEK293T-Rex XBP1-RLuc; experiment: XBP1-RLuc splicing reporter activation, triplicate, relative to 500 nM thapsigargin (% of thapsigargin); higher = stronger IRE1/XBP1s reporter activation; conditions: 6.8 µM; 18 h; screen: confirmation
Description: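 HEK293T-Rex cells stably expressing the ERSE-firefly luciferase (BiP promoter, ATF6-preferring) or XBP1-splicing Renilla luciferase (IRE1/XBP1s) reporter, 1536-well plates, compound at 6.8 µM for 18 hr at 37 °C; luminescence read […] and expressed as % activation = 100*(compound - median DMSO)/(median 500 nM thapsigargin - median DMSO). Primary screen was single-pass; confirmation screen in triplicate (mean ± SD).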

SMILES	XBP1-RLuc splicing reporter activation
Cc1ccc(NC(=S)NC(=O)C(=O)Nc2ccccc2)cc1	58.6 ± 3.3
CN(c1ccccc1)S(=O)(=O)c1cccc(C(=O)NCCc2ccc(O)c(O)c2)c1	33.2 ± 0.95
COc1cccc(C(=O)Nc2sc3c(c2C#N)CC(C)CC3)c1 (stereo not given)	3.54 ± 0.93
Cc1ccc(/C=C(\C#N)C(=O)Nc2cccc(Cl)c2)o1	0.278 ± 1.4
Oc1cccc(/C=N/Nc2ccc(Cl)nn2)c1O	19 ± 1.9
O=C(Nc1ccc2nc(NC(=O)C3CCCCC3)sc2c1)C1CCCCC1	6.08 ± 0.7
O=C(Nc1ccc2c(c1)OCCO2)C(=O)Nc1ccccc1Cl	-0.329 ± 3.7
COc1ccc(/C=N/NC(=O)c2cccc(F)c2)cc1Br	1.01 ± 0.87
Nc1ccc2nc(/C=C/c3ccccc3)[nH]c2c1	13.7 ± 0.35
O=C1N/C(=C\c2ccc(O)cc2)C(O)=C1C=NCc1ccccc1	49.1 ± 2.3
OCCNc1nc(Nc2ccc(Br)cc2)nc2ccccc12	23.4 ± 2.2
Cc1ccc(/C=N/NC(=O)c2cccc(Cl)c2)cc1	0.915 ± 0.53
N#C/C(=C/c1ccc(O)c(O)c1)c1nc2ccccc2[nH]1	10.3 ± 0.38
COc1cccc(C(=O)Nc2nc3ccc(C)cc3s2)c1	5.6 ± 0.99
C(=C\c1ccccc1)/C=N/Nc1nc2ccccc2[nH]1	5.21 ± 0.2
O=C(CCc1ccccc1)Nc1ccc(Cl)cn1	0.292 ± 0.79
Nc1ccccc1NC(=O)c1ccc(C(=O)Nc2ccccc2N)cc1	4.04 ± 0.55
Cc1cc(C)c2nc3sc(C(=O)N4CCCCC4)c(N)c3cc2c1	1.34 ± 0.73
CC(Oc1ccc(Cl)cc1Cl)C(=O)NNC(=O)c1ccc(O)c(O)c1 (stereo not given)	15.4 ± 1.8
N#C/C(=C\c1ccc(O)c(O)c1)c1nc2ccccc2[nH]1	12.6 ± 0.2

SMILES	XBP1-RLuc splicing reporter activation
CCN(CC)c1ccc(NC(=O)c2cccc(OC)c2)cc1	0.922 ± 1.9
CC(=O)Oc1ccc2cc(NC(=O)c3ccc(C)cc3)c(=O)oc2c1	12.1 ± 1.8
O=C(NC(c1ccccc1)c1ccccc1)c1csc(-c2cnccn2)n1	19 ± 0.61
Oc1ccc(/C=N/Nc2cccc3cccnc23)c(O)c1	26 ± 1.3
CCCCNC(=O)c1cc(-c2cccs2)on1	9.51 ± 1.7
CCCCCCOc1ccc(/C(C)=N/NC2=NCCN2)cc1[N+](=O)[O-]	15 ± 0.76
CCCc1cc(C(=O)Nc2cc(C)ccc2O)no1	24.5 ± 4.7
COc1ccc(NC(=O)/C(Cl)=C\c2ccccc2)cc1	-0.467 ± 2.4
NN1C(=O)/C(=C/c2ccc(O)c(O)c2)SC1=S	16.7 ± 0.56
O=c1cc(-c2ccc(O)c(O)c2)oc2cc(O)cc(O)c12	16.5 and 14.4
Cc1ccc(O)c(NC(=O)c2cc(-c3ccc(O)cc3)on2)c1	22.4 ± 1.8
Cc1ccc(O)c(NC(=O)c2cc(-c3ccco3)on2)c1	19 ± 4.5
O=C(Nc1ccccc1O)c1ccc(NS(=O)(=O)c2cccc3cccnc23)cc1	14.2 ± 3.7
O=c1[nH]c(/C=C2\C=Nc3ccccc32)c(O)n1-c1cccc(Cl)c1	47.9 ± 7.7
COc1cccc(/C=N/NC(=O)c2n[nH]c3c2CCCC3)c1	2.73 ± 0.56
Cc1nc(-c2coc3c(O)c(O)ccc3c2=O)cs1	7.82 ± 0.28
O=C1NC(=Nc2ccc(F)cc2)S/C1=C\c1ccc(O)c(O)c1	17.4 ± 1.8
Cc1ccc(C(=O)Nc2sc3c(c2C#N)CCC3)cc1	4.62 ± 0.97
COc1cccc(-c2cc(C(=O)Nc3cc(C)ccc3O)on2)c1	12.2 ± 1.9
CN(C)c1ccc(C2C(C#N)=C(N)Oc3c2sc2ccccc32)cc1[N+](=O)[O-] (stereo not given)	9.04 ± 0.83
